Sampled rows, rich in hits. Any-hit rate of the full collection: about 17%.
HT1080-NT tox: qHTS for induction of synthetic lethality in tumor cells producing 2HG: qHTS for the HT-1080-NT fibrosarcoma cell line; HT-1080-NT fibrosarcoma viability, CellTiter-Glo ATP luminescence, 48 h; Potency, µM (highest dose often 46.1 µM), without a hit: at the highest dose activity, negative = less viability, hits mostly cytotoxic; hit rate 1.6% among 360,000;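 also: NT is the 2HG producing partner of a matched IDH1 knockdown line; 0% = DMSO-treated cells and -100% = media-only wells without cells; nearly all actives have a fitted effect of over 55% in size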
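Toxicity toward the 2HG-producing NT line was scored as %Activity, normalised to DMSO and no-cell wells, from CellTiter-Glo luminescence after 48 hours' treatment.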
DT40 TDP1 no CPT: qHTS for Inhibitors of human tyrosyl-DNA phosphodiesterase 1 (TDP1): qHTS in cells in absence of CPT; DT40 Tdp1-/- hTDP1 cells, no CPT, ATP luminescence, 48 h; Potency, µM (series often up to 46.2 µM), for the others: at the top dose activity change, negative = growth inhibition, actives largely listed as inhibitors; hit rate 15% among 420,000; also: % is scaled to controls: 0 for no effect and ±100 for the full control effect; nearly all actives have a fitted effect of over 55% in size
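A cellular qHTS used chicken DT40 cells lacking endogenous Tdp1 but carrying stably transfected human TDP1. Compounds were applied without camptothecin, and cell growth kinetics were judged by ATP-dependent luminescence after ≥48 hr.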
DT40 TDP1 CPT: qHTS for Inhibitors of human tyrosyl-DNA phosphodiesterase 1 (TDP1): qHTS in cells in presence of CPT; hit rate 12% among 420,000; chicken DT40 Tdp1-/-;hTDP1 cells + 20 nM CPT, ATP luminescence, 48 h; Potency, µM (titrated, usually from 46.2 µM), for inactives: at the highest dose activity change, negative = growth inhibition, hits mostly inhibitors; also: % is scaled to controls: 0 for no effect and ±100 for the full control effect; nearly all actives have a fitted effect of over 55% in size
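Chicken DT40 Tdp1-/- cells stably complemented with human TDP1 were seeded at 400 cells/well in medium containing 20 nM camptothecin, exposed to pin-transferred compounds, and grown at 37 °C for at least 48 hr. Viability was read as ATP luminescence.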
HT1080 IDH1KD tx: qHTS for induction of synthetic lethality in tumor cells producing 2HG: qHTS for the HT-1080-IDH1KD cell line; HT-1080 IDH1 knockdown viability, ATP luminescence, 48 h; Potency, µM (series often up to 46.1 µM), for inactives: at the highest dose activity, negative = toxicity, most hits filed as cytotoxic; hit rate 2% among 360,000;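 also: 0% = DMSO wells and -100% = cell-free medium wells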
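Cytotoxicity counter-line: IDH1KD HT-1080, 48 h, CellTiter-Glo. Curves classed by r2, magnitude and activity.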
HepG2 tox: qHTS for Inhibitors of TGF-b: Cytotox Counterscreen; Potency, µM (highest dose often 46.1 µM), inactives show at the highest dose activity change, negative = cytotoxicity, usual class: cytotoxic; AID 588856, 2011; HepG2 CAGA-GFP viability, ATP luminescence, 18 h; hit rate 0.76% among 410,000
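CellTiter-Glo luminescence gave cytotoxicity after 18 hours at 37 degrees C. The cells were HepG2 CAGA-GFP in 1% FBS DMEM, stimulated with 500 pg/mL TGF-beta after compound addition. %Activity was normalised to no-cell wells (complete cell-killing) and DMSO (no toxicity), and curves were fitted and classified.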
TGFb SMAD3 inh: qHTS for Inhibitors of TGF-b | HepG2 CAGA-GFP TGF-b/SMAD3 reporter, GFP fluorescence, 18 h; TGF-beta stimulated, 500 pg/mL final | Potency, µM (titrated, usually from 46.1 µM), inactives show at the highest dose activity, negative = inhibition, usual class: inhibitors | hit rate 1.2% among 410,000; also: % is scaled to controls: 0 for no effect and ±100 for the full control effect; nearly all actives have a fitted effect of over 65% in size
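HEPG2 CAGA-GFP, 1000 cells/well; 2 h settle, 37 C; cpd via pin tool; TGF-b 500 pg/mL final; 18 h, 37 C; GFP imaging ex488/em500-530; %Activity normalised to -TGF-b and +DMSO controls; CRC fit, curve class.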
Numbers without * were called inactive; ? = inconclusive; / = no result shown. Calls follow the shape of the dose curve; as a rule, active = well fitted curve in the direction sought with a large enough effect; inconclusive = small, poorly fitted or top-dose-only effect, or another doubt; inactive = no such curve, though single readings can be large; an effect the other way counts as inactive or inconclusive. Potency is read from the fitted curve at half-maximal effect.

SMILES | HT1080-NT tox | DT40 TDP1 no CPT | DT40 TDP1 CPT | HT1080 IDH1KD tx | HepG2 tox | TGFb SMAD3 inh
CC(C)c1nc2ccc(C(=O)NCc3ccc(F)cc3)cc2o1 | / | ? | -26% | / | -23% | 1%
COc1ccc(S(=O)(=O)Nc2ccc(O)c3ccccc23)cc1 | -1% | 4.6µM* | 3.3µM* | -21% | -100% | ?
COc1ccc(CC(=O)Nc2c(C(=O)Nc3ccc(F)cc3)oc3ccccc23)cc1OC | / | 21µM* | 12µM* | / | -3% | 1%
N=c1oc2ccccc2cc1-c1nc(-c2ccccc2)cs1 | -5% | 23µM* | ? | 1% | 1% | 16%
CCOc1ccccc1C(=O)N/N=C/c1coc2ccc(Cl)cc2c1=O | 1% | ? | ? | -12% | -20% | 0%
COc1ccccc1CNN | -4% | 5.8µM* | 2.6µM* | -3% | -30% | 18%
CCCC(=O)N1CCC1(C)C(=O)Nc1ccc2scnc2c1 (stereo not drawn) | 7% | -19% | -5% | 21% | 7% | 4%
Cc1ccc(Cn2c(O)c(N=O)c3ccccc32)cc1 | -13% | -11% | 34% | -25% | -35% | -23%
CC(NCCN(C)C)C1CCC2C3CCc4cc(O)ccc4C3CCC12C (stereo not drawn) | ? | 1.6µM* | ? | ? | -79% | ?
Cc1ccc(C)c(-c2nc3ccc(N)cc3[nH]2)c1 | 0% | 15µM* | 23µM* | -14% | 0% | -2%
Cc1cccc(S(=O)(=O)N2CCN(c3nc(-c4cccs4)nc4ccccc34)CC2)c1 | 1% | -13% | -10% | -2% | / | /
CCCCNC(=O)C(=O)NCCCn1ccnc1 | 10% | 1% | 0% | 15% | 7% | ?
COc1cccc(CN(C)CCCn2cnc(C(=O)Nc3ccc(C)c(C)c3)n2)c1 | -4% | ? | 21µM* | -2% | -25% | -5%
Cc1cccc(C(=O)NC2CCN(S(=O)(=O)c3ccccc3)CC2)c1 | -7% | -2% | 11% | -9% | -21% | -6%
Cc1ccc(S(=O)(=O)N2CCCc3cc(NC(=O)c4ccc(C(C)(C)C)cc4)ccc32)cc1 | / | 3.7µM* | 4.1µM* | / | 1% | 2%
O=S(=O)(c1cccs1)N1CCN(CC(O)COc2cccc(Br)c2)CC1 (stereo not drawn) | 4% | ? | 21µM* | 2% | -22% | -4%
CCNC(=O)C1CCCN(C(=O)c2ccc(F)c(Cl)c2)CC1 (stereo not drawn) | 23% | -6% | 0% | 3% | 2% | 21%
CCOC(=O)C1(C)CCCCCN1C(=O)c1ccc(SC(F)(F)F)cc1 (stereo not drawn) | 18% | ? | ? | 18% | -3% | 16%
CCN(c1ccc(C(=O)CN2C(=O)NC3(CCOc4ccccc43)C2=O)cc1)S(C)(=O)=O (stereo not drawn) | -16% | ? | ? | 0% | 0% | 1%
COc1ccc(OC)c(C(c2nnnn2Cc2ccccc2)N2CCN(C3CCCCC3)CC2)c1 (stereo not drawn) | -5% | ? | 18µM* | -3% | -1% | 13%
CC(=O)N1c2ccc(S(=O)(=O)NCC3CCC(C(=O)NC4CCCCC4)CC3)cc2CC1C (stereo not drawn) | ? | 2.9µM* | -19% | -24% | -14% | -10%
COc1ccc(CN2CCN(C(=O)C3CCN(C(=O)Nc4ccccc4)CC3)CC2)cc1OC | 3% | ? | -10% | 1% | -4% | -3%
Cc1cccc(OCC(=O)Nc2cc(-c3nc4cc(Cl)ccc4o3)ccc2C)c1 | / | ? | 7.1µM* | / | -10% | ?
O=C(Nc1ccc(F)c(Cl)c1)N1CCC(CN2CCOCC2)CC1 | / | -26% | -13% | / | 1% | 10%
CN(Cc1ccccc1F)c1cc2c(c3c1ccn3C)C1CCC2C1 (stereo not drawn) | -8% | 23µM* | ? | -10% | -6% | -1%
SMILES | HT1080-NT tox | DT40 TDP1 no CPT | DT40 TDP1 CPT | HT1080 IDH1KD tx | HepG2 tox | TGFb SMAD3 inh
CNC(=O)COC(=O)/C=C/c1cn(-c2ccccc2)nc1-c1ccc2c(c1)OCCO2 | 0% | 2% | 9% | 6% | -10% | -1%
Cc1ccc(S(=O)(=O)CCC(=O)N2CCN(c3nc4c(C)c(Cl)ccc4s3)CC2)cc1 | / | 3.3µM* | 2.6µM* | / | -13% | ?
CCOC(=O)C1CCCN(C(=O)Cn2nc(C)n3c(cc4c(OC)cccc43)c2=O)C1 (stereo not drawn) | 11% | ? | -18% | 21% | 1% | ?
O=S(=O)(Nc1cccc(-c2nc3cccnc3s2)c1)c1ccc2c(c1)CCCC2 | 2% | ? | -27% | -8% | 10µM* | 13µM*
Cc1ccc(-c2ccc(=O)n(CCC(=O)N3CCN(c4cccc(C)c4)C(C)C3)n2)cc1 (stereo not drawn) | 2% | ? | ? | -13% | -45% | ?
COc1ccc(S(=O)(=O)N2CCCCCC2)cc1C(=O)N(C)CC(=O)Nc1c(Cl)cccc1Cl | 2% | ? | ? | -1% | 25% | 1%
O=C(CCN1CCOCC1)NNC(=S)NC(=O)c1ccc(Br)cc1 | -13% | 13µM* | 15µM* | -5% | -22% | -4%
Cc1ccc(-c2cc(C(F)F)n3ncc(C(=O)N4CCCc5ccccc54)c3n2)cc1 | -2% | -22% | ? | -2% | -27% | -4%
Cn1c2ccccc2c2cnn(CC(=O)Nc3ccccc3F)c(=O)c21 | / | ? | -9% | / | -2% | 13%
Clc1ccc(-c2nnc3c4ccccc4nc(N4CCOCC4)n23)cc1Cl | -3% | 10µM* | 18µM* | -16% | -39% | 5%
CCN(c1ccc(OC)cc1)S(=O)(=O)c1ccc(-c2ccc(=O)[nH]n2)o1 | -10% | ? | ? | 2% | -25% | 3%
CCN(CC(=O)NCc1cccs1)C(=O)c1ccc(S(=O)(=O)Nc2ccccc2C)cc1 | -10% | ? | ? | -7% | 5% | 7%
COc1ccc(NC(=O)c2ccc(-c3nc(CSc4ccc(C)cc4)c(C)o3)cc2)cc1Cl | / | ? | ? | / | -34% | ?
